The results in this text go back to PubChem BioAssay (NCATS).

Test [1] addresses Lysosomal acid glucosylceramidase (Homo sapiens) (UniProt P04062). Briefly: Glucocerebrosidase-p2 (AID 348; in the data active means potency below about 10 µM; further: potency means the concentration at half of the fitted maximal effect). The settings on record: purified GBA, blue fluorogenic substrate, 40 min. The procedure, abridged:
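Normal human glucocerebrosidase (0.2 nM) with blue fluorogenic substrate (80 uM final) in citrate/phosphate pH 5.9 with 10mM sodium taurocholate, 0.01% tween-20; 40 min RT, NaOH/glycine stop; fluorescence Ex 365/Em 440; AC50 from a titration from 0.6 nM upwards.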

The nature of test [2]: qHTS Assay for Identification of Small Molecule Agonists for Hypoxia Response Element Signaling Pathway (AID 914; active means well fitted activation curve with a large enough effect in the signal ratio, with a control signal flat, not every such curve was filed as active; the % refers to the signal ratio; further: potency means the concentration at half of the fitted maximal effect; on activation: % of control where 0% means no effect). The settings on record: ME-180 (cervical carcinoma) HRE-bla reporter, beta-lactamase ratio, CoCl2, 17 h; activation: hits give high values. The procedure, abridged:
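Compounds in a titration series were added to ME-180 reporter cells alongside an EC50 level of CoCl2. After 17 hours, beta-lactamase activity was read as the 460nm/530nm emission ratio of CCF4, giving AC50 values.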

The target in test [3] is Cytochrome P450 3A4 (Homo sapiens) (UniProt P08684). Kind of test: qHTS Assay for Activators of Cytochrome P450 3A4 (AID 885). Further: nearly all actives have a fitted effect of over 65% in size. The note with it: recombinant CYP3A4, Luciferin-PPXE luminescence, 60 min; series mostly up to 57.1 µM. The procedure, abridged: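 Luminescent readout of luciferin formed from 25 uM Luciferin-PPXE (KM level) by 20 nM CYP3A4 in 200 mM KPO4, with 60 min NADPH-driven reaction at room temperature after 10 min compound exposure. Ketoconazole (57 uM) defined 100% inhibition.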
Chain of Cytochrome P450 3A4 (Homo sapiens) (P08684 whole entry, looked up): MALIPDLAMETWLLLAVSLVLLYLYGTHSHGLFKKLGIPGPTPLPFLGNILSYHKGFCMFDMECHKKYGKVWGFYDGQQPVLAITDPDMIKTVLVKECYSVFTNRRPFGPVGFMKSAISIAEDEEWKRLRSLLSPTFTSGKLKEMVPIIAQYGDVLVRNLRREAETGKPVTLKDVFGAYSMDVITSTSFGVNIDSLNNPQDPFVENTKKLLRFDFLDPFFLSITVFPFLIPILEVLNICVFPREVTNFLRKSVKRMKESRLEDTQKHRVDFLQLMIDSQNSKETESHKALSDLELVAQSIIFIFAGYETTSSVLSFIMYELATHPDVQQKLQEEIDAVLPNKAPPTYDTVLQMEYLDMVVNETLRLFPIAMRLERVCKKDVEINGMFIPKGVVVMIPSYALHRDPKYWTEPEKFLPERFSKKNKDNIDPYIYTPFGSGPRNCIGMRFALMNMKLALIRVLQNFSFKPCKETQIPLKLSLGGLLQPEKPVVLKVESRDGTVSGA

Test [4] can be described thus: Confirmation and Secondary Assay for Modulators of Hemoglobin Beta Chain Splicing at IVS2 654 locus (AID 910).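 Further: HeLa cells stably carrying EGFP split by mutant beta-globin IVS2-654 intron; per-well total GFP intensity by laser scanning cytometry after 2-day treatment; % of control where 0% means no effect.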 The note with it: HeLa EGFP-654 splicing reporter, GFP fluorescence, 48 h; series mostly up to 38.3 µM. The procedure, abridged: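 Readout: per-well total peak green fluorescence (488 nm ex, 500–520 nm em) from objects 5–250 µm, reflecting correct splicing of an EGFP-654 reporter. Compounds were applied for 2 days at 37 °C to overnight-plated HeLa EGFP-654 cells; controls were DMSO and 500 nM IVS2-654 PNA.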

The nature of test [5]: Confirmation and Secondary Assay for Modulators of Hemoglobin Beta Chain Splicing at IVS2 705 locus (AID 930).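 Further: HeLa cells stably expressing the EGFP-705 splicing reporter; GFP fluorescence per well restored by corrected splicing of the IVS2-705 intron in EGFP; % of control where 0% means no effect.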 The settings on record: HeLa EGFP-705 splicing reporter, GFP fluorescence, 48 h; series mostly up to 38.3 µM. The procedure, abridged:
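Assay measures total GFP intensity per well in HeLa EGFP-705 cells after 2 days with compound; mis-splicing normally truncates EGFP, so fluorescence indicates corrected splicing.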

The target of test [6] is Cytochrome P450 3A4 (Homo sapiens) (UniProt P08684). Kind of test: qHTS Assay for Inhibitors and Substrates of Cytochrome P450 3A4 (AID 884). Further: potency means the concentration at half of the fitted maximal effect; nearly all actives have a fitted effect of over 50% in size. The note with it: recombinant CYP3A4, Luciferin-PPXE luminescence; series mostly up to 57.1 µM. An outline of the steps:
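Luminescent readout of luciferin produced by CYP3A4 (20 nM) dealkylation of Luciferin-PPXE, 25 uM (its KM). NADPH-driven reaction ran 60 min at RT after 10 min compound preincubation; data scaled to 57 uM ketoconazole as 100% inhibition.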

The target of test [7] is Cytochrome P450 2D6 (Homo sapiens) (UniProt P10635). Kind of test: qHTS Assay for Inhibitors and Substrates of Cytochrome P450 2D6 (AID 891). Further: potency means the concentration at half of the fitted maximal effect; nearly all actives have a fitted effect of over 60% in size. The note with it: recombinant CYP2D6, luciferin-ME EGE luminescence; series mostly up to 57.1 µM. An outline of the steps: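 Luminescent read-out of luciferin formed by 5 nM human CYP2D6 demethylating 30 uM Luciferin-ME EGE (Km level) over 60 min at room temperature after NADPH regeneration addition. Data normalized to full inhibition by 1.43 uM quinidine.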
Chain of Cytochrome P450 2D6 (Homo sapiens) (P10635 whole entry, looked up): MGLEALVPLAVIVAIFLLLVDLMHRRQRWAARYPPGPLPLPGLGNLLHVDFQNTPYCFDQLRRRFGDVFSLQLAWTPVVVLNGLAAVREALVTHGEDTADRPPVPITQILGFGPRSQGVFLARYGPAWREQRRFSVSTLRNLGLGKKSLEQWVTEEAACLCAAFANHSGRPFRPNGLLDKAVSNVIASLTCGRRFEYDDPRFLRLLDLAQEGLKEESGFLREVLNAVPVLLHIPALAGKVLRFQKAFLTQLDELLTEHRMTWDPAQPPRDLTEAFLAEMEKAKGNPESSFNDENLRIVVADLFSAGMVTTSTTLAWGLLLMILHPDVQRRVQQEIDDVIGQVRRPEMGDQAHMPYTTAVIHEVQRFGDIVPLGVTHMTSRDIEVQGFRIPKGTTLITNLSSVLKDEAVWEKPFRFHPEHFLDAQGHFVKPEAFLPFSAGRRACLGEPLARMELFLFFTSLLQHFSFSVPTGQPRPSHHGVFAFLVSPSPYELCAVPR

Test [8] has as its target Cytochrome P450 2C9 (Homo sapiens) (UniProt P11712). Briefly: qHTS Assay for Inhibitors and Substrates of Cytochrome P450 2C9 (AID 883). Further: potency means the concentration at half of the fitted maximal effect; nearly all actives have a fitted effect of over 60% in size. The settings on record: recombinant CYP2C9, luciferin-H luminescence, 60 min; series mostly up to 57.1 µM. An outline of the steps: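 Inhibition of CYP2C9 is scored as loss of luminescence, with 57uM sulphaphenazole defining 100% inhibition. Substrate Luciferin-H is used at 100uM, equal to its KM; enzyme at 10nM in 25mM KPO4, 60 min at 37C with NADPH regeneration.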

The target in test [9] is Cytochrome P450 2C19 (Homo sapiens) (UniProt P33261). Kind of test: qHTS Assay for Inhibitors and Substrates of Cytochrome P450 2C19 (AID 899). Further: potency means the concentration at half of the fitted maximal effect; nearly all actives have a fitted effect of over 60% in size. The settings on record: recombinant CYP2C19, luciferin-H EGE luminescence; series mostly up to 57.1 µM. An outline of the steps: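 5nM enzyme + 10uM Luciferin-H EGE (=KM), 50mM KPO4; cpd pin-transferred, 10 min 37C; NADPH regen, 60 min 37C; stopped w/ luciferin detection reagent, 20 min; luminescence. Normalized to 57uM ketoconazole (AC100).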
Chain of Cytochrome P450 2C19 (Homo sapiens) (P33261 whole entry, looked up): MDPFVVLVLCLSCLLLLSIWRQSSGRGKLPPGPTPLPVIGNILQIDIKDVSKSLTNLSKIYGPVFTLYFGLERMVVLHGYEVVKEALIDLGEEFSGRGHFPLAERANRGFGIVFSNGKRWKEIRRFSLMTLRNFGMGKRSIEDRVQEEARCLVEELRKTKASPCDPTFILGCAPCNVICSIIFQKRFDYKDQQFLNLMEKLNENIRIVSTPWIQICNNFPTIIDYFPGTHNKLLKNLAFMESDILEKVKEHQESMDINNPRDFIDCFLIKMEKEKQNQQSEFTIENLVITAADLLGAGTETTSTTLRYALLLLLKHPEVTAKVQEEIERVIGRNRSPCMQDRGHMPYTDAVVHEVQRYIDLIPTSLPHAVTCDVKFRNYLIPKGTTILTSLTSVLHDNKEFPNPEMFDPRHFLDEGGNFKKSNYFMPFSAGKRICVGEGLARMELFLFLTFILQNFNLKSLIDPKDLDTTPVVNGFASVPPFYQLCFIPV

Unmarked numbers belong to inactive results. Results filed as inconclusive are left out. The source made the active and inactive calls. Unless noted, the call rests on the fitted dose curve; in most records, active means well fitted curve in the direction sought with a large enough effect; inconclusive means small, poorly fitted or top-dose-only effect, or another doubt; inactive means no such curve, though single readings can be large; an effect the other way counts as inactive or inconclusive.

Chain of Lysosomal acid glucosylceramidase (Homo sapiens) (P04062 whole entry, looked up): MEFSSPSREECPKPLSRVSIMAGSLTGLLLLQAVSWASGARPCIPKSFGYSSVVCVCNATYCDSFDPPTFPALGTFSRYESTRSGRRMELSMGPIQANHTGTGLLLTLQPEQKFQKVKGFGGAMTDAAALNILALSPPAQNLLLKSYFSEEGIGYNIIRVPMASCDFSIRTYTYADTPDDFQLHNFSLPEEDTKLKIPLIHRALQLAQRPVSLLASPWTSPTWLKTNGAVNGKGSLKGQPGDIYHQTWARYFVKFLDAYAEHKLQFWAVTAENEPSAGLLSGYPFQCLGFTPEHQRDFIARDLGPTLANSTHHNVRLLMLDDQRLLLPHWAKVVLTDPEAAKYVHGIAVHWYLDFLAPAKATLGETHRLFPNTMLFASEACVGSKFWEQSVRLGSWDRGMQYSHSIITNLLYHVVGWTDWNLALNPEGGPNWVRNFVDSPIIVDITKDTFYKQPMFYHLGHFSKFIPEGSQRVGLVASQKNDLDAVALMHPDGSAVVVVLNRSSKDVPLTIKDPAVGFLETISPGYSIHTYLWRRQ
Chain of Cytochrome P450 2C9 (Homo sapiens) (P11712 whole entry, looked up): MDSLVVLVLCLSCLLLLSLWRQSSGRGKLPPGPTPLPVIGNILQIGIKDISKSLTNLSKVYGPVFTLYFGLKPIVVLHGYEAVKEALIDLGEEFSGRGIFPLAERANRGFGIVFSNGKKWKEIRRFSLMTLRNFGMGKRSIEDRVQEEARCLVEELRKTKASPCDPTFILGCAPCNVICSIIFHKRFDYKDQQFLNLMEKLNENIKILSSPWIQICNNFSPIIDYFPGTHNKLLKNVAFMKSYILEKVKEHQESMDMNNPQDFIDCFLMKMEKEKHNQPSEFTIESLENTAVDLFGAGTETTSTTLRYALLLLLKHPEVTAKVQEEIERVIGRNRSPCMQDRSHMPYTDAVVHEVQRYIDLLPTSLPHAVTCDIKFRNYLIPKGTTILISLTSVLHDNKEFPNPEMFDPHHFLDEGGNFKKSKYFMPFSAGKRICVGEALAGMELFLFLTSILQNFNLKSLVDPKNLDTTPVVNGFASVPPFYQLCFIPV

As to `O=C(c1cnccn1)N1CCC2(CCN(Cc3ccncc3)CC2)CC1`, in test [1], the Potency was above 11.4 µM. For the same compound, the activation in test [2] is 2.3%.
On to `O=S(=O)(c1ccccc1)N1CCC2(CCN(c3ccncc3)CC2)CC1`, for which the Potency in test [1] is above 11.4 µM.
Regarding `COc1ccc(Oc2ncc3nc(CCc4ccccc4)c(=O)n(C)c3n2)cc1`, in [1], the Potency is above 11.4 µM. For the same compound, the Potency entry in test [3] was “inactive”.
With `N#CCCn1c(=O)c(CCc2ccccc2)nc2cnc(N3CCOCC3)nc21`, in test [1], the Potency is above 11.4 µM.
With `O=c1c(CCc2ccccc2)nc2cnc(N3CCOCC3)nc2n1C[C@H]1CCCO1`, the Potency in test [1] was above 11.4 µM.
In the case of `CN(C)C(=O)c1ccc(-c2ccc3ncnc(NCc4cccnc4)c3c2)cc1`, the Potency in test [1] was above 11.4 µM. Moreover, the Potency result in [4] is “inactive”. In addition, the call in test [5] was inactive.
`COc1ccc(CNc2ncnc3ccc(-c4ccc(C(=O)N(C)C)cc4)cc23)c(OC)c1`: the Potency in [1] was above 11.4 µM; in [6], 2.51 µM (active). Besides, in test [3], the Potency entry was “inactive”.
As for `COc1ccc(NC(=O)N2CCC3(CC2)CCN(C(=O)c2cc(C(F)(F)F)cc(C(F)(F)F)c2)CC3)cc1`, the Potency in test [1] was above 11.4 µM.
On to `c1ccc(Nc2ncnc3ccc(-c4ccc5c(c4)OCO5)cc23)cc1`, for which the values for the Potency in test [1], in [6] and in [7] were above 11.4 µM, 2.51 µM (active) and 0.126 µM (active), respectively. For the same compound, the Potency result in [3] and in test [4] was “inactive” in each case. Moreover, in test [5], the outcome was inactive.
For `Cc1cccc(CNc2ccnc(-c3cccc(NS(C)(=O)=O)c3)n2)c1`, the Potency in [1] was above 11.4 µM. For the same compound, in test [4], the Potency entry is “inactive”. Also, in test [5], the compound was classed as inactive.
For the compound `CN(C)Cc1ccccc1-c1ccc2ncnc(NCc3cccs3)c2c1`, the Potency in test [1] was above 11.4 µM. Also, the Potency entry in [4] is “inactive”. Also, the result in [5] was inactive.
Regarding `O=c1c(-c2cc(F)cc(F)c2)nc2cnc(Oc3ccccc3)nc2n1C[C@H]1CCCO1`, the Potency in [1] is above 11.4 µM. The Potency entry in test [3] is “inactive”. In addition, the activation in test [2] was 3.51%.
With `COc1ccccc1CN1CCC2(CC1)CCN(C(=O)c1cc(C(F)(F)F)cc(C(F)(F)F)c1)CC2`, the Potency in test [1] was above 11.4 µM.
On the same count and under the same terms, with `N#CCCn1c(=O)c(-c2ccc(Cl)cc2)nc2cnc(Oc3cccc(Cl)c3)nc21` the figure was above 11.4 µM; with `COCCn1c(=O)c(-c2ccc(F)cc2)nc2cnc(Oc3ccc(OC)cc3)nc21`, above 11.4 µM.
Take `Cc1ccccc1-c1cncnc1N1CCNCC1`: the Potency in test [1] was above 11.4 µM. Also, in test [5], the result was inactive.
Turning to `O=C(c1ccco1)N1CCC2(CC1)CCN(c1ccncc1)CC2`, in [1], the Potency was above 11.4 µM.
For the compound `COc1ccccc1CNc1ncnc2ccc(-c3ccc(N(C)C)cc3)cc12`, the Potency in test [1] was above 11.4 µM; in test [6], 2 µM (active). Further, the Potency entry in test [3] and in [4] was “inactive” each time. Moreover, in test [5], the compound was called inactive.
For the compound `O=C(Nc1ccccc1)N1CCCC2(CCNCC2)C1`, in test [1], the Potency is above 11.4 µM. For the same compound, the Potency result in test [3] was “inactive”.
Consider `CN1CCN(c2nc(-c3cccc(NS(C)(=O)=O)c3)nc3ccccc23)CC1`, for which, in test [1], the Potency is above 11.4 µM. Further, the Potency entry in [4] was “inactive”. The call in test [5] was inactive.
In the case of `COCC(=O)N1CCC2(CCN(Cc3ccncc3)CC2)CC1`, the Potency in test [1] is above 11.4 µM; in [8], 0.398 µM (active); in [7] it was 6.31 µM (active); in test [9] it was 0.0251 µM (active). For the same compound, the Potency result in [3] is “inactive”.
As for `COc1cccc(-c2nc(N3CCNCC3)c3ccccc3n2)c1`, the Potency in test [1] is above 11.4 µM. Besides, in test [4], the Potency result was “inactive”. Besides, in test [5], the result was inactive.
In the case of `COc1ccc(-c2nc3cnc(N4CCNCC4)nc3n(C3CC3)c2=O)cc1`, the Potency in [1] is above 11.4 µM; in test [8], 7.94 µM (active); in [2] it was 3.16 µM (active). Besides, the Potency result in test [3] was “inactive”.
As to `COc1ccccc1CN1CC[C@@]2(CCCN(C(=O)c3ccco3)C2)C1`, the Potency in test [1] was above 11.4 µM; in test [7] it was 0.501 µM (active). The Potency entry in test [3] was “inactive”. Also, the activation in [2] was 6.4%.
